This passage reports Percent Effect results from ChEMBL document CHEMBL3988442, “University of Dundee, Small-Polar-MMV Screening Library” (2021).

Assay [1] deals with T1, Aspartate--tRNA(Asp/Asn) ligase (Mycobacterium tuberculosis (strain ATCC 25618 / H37Rv)) (UniProt P9WFW3).
T1 sequence (whole entry): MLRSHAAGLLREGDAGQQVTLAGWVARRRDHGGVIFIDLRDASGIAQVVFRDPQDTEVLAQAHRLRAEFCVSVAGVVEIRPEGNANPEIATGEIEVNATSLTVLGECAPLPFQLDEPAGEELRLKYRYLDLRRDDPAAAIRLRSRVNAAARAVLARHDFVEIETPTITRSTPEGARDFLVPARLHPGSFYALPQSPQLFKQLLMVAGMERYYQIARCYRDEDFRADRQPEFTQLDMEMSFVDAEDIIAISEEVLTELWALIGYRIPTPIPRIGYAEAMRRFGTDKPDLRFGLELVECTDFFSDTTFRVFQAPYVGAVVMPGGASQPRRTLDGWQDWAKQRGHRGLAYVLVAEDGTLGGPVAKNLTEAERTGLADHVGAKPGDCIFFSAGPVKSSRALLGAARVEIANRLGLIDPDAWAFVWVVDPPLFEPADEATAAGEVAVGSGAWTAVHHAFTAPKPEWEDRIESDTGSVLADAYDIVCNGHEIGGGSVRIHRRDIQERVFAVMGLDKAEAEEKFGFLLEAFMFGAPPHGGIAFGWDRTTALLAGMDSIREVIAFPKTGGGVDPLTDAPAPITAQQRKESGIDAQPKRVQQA
As to the kind of experiment: Assay for Asp RNA synthetase-1 from Mycobacterium tuberculosis. More on the design: scale not given: direction of the effect not stated beside the values. The assay is classed as functional. The following applies: 30 µM.

Assay [2] addresses Shiga toxin 2 (Escherichia coli O157:H7) (UniProt P09385+P09386). As to the kind of experiment: E. coli 0.157:H7 Shiga Toxin SOP - stx2 screening assay. The class given is functional. Details: scale not given: direction of the effect not stated beside the values. The note with it: 30 µM.

For `Cc1cnn(CC2CN(CCc3ccncc3)CCO2)c1` (configuration not stated), the Percent Effect in assay [1] was 8.62%; in assay [2], -2.69%.

In the case of `O=C(c1cccc(CN2CCCC2)c1)N1CCCC(n2cncn2)C1` (configuration not stated), the Percent Effect came out at 11.7% in assay [1] and 14% in assay [2].

`O=C(c1cccn1Cc1cccs1)N1CCCC1Cn1cccn1` (configuration not stated): the Percent Effect is -0.702% in assay [1] and 14.5% in assay [2].

With `Cn1c(CN2CCOCC2)nnc1C1CCN(C(=O)C2CCCC2)CC1`, the Percent Effect in assay [1] is 1.73%; in assay [2], -33.5%.

For the compound `CC(Oc1ccccc1C(F)(F)F)C(=O)NCC(N)=O` (configuration not stated), the Percent Effect in assay [1] was -3.56%; in assay [2], 11.5%.

`CCNC(=O)c1ncn2c1CN(C)S(=O)(=O)c1ccccc1-2`: the Percent Effect was -3.46% in assay [1] and -5.52% in assay [2].

As for `CC(C)(C)n1cc(C(=O)N2CCCN(Cc3cccs3)CC2)cn1`, the Percent Effect in assay [1] is -0.0333%; in assay [2], 35.3%.

With `O=C1CN(Cc2nnc(-c3ccc(Br)o3)o2)CCN1`, the values for the Percent Effect in assay [1] and in assay [2] were -1.11% and -65.1%, respectively.

In the case of `COc1cc(C)nc(N2CCN(C(=O)COCC(F)(F)F)CC2)n1`, the Percent Effect is -2.06% in assay [1] and -20.7% in assay [2].

Turning to `CC(NC(=O)NCc1ccoc1)c1ccc2c(c1)CCC(=O)N2` (configuration not stated), the values for the Percent Effect in assay [1] and in assay [2] were -9.2% and -43.2%, respectively.

As to `CN(C)C(=O)N1C[C@@H]2CC[C@H](C1)N(Cc1ccc3nsnc3c1)C2`, the Percent Effect was 6.27% in assay [1] and -56.9% in assay [2].

With `NC(=O)C1CN(C(=O)Nc2ccccc2SC(F)(F)F)CCO1` (configuration not stated), the Percent Effect in assay [1] is -5.1%; in assay [2], -11.7%.

Regarding `CC(=O)NCC(=O)N1CC[C@H](OCC2CC2)[C@@H]1Cc1cccnc1`, the values for the Percent Effect in assay [1] and in assay [2] were 1.14% and 5.09%, respectively.

As for `Cc1cnc(CN2CCOC(CNc3cccnn3)C2)cn1` (configuration not stated), the Percent Effect in assay [1] is -2.97%; in assay [2], 6.13%.

Consider `CN1CC(=O)N(c2ccccc2)CC12CCN(Cc1nccs1)C2` (configuration not stated), for which the Percent Effect is 4.78% in assay [1] and -21.2% in assay [2].

Regarding `O=C(Cc1csc(-c2nnc[nH]2)n1)N1CCCC1Cn1cccn1` (configuration not stated), the figures for the Percent Effect in assay [1] and in assay [2] were -4.54% and 5.43%, respectively.

As to `CC(OCC(F)(F)F)C(=O)N1CCCCC1` (configuration not stated), the Percent Effect in assay [1] was 1.09%; in assay [2] it was -2.39%.

Turning to `Cn1cnnc1C1CCCN(C(=O)NCc2ccc3c(c2)OCO3)C1` (configuration not stated), the Percent Effect was -2.83% in assay [1] and 7.83% in assay [2].

Take `CC(c1nc(C2CC2)no1)N1CCN(Cc2ccsc2)CC1` (configuration not stated): the Percent Effect was -4.63% in assay [1] and -11.4% in assay [2].

Turning to `Cc1ccc(OCCCNC(=O)NC(C)c2nncn2C)cc1` (configuration not stated), the Percent Effect in assay [1] was -2.1%; in assay [2] it was 7.34%.

Regarding `O=C(C1COCCO1)N1CCN(Cc2ccc3c(c2)CCO3)CC1` (configuration not stated), the Percent Effect stood at 1.71% in assay [1] and 8.81% in assay [2].

Take `O=C(c1cc(Cl)c2c(c1)OCCO2)N1CCCC(n2cncn2)C1` (configuration not stated): the Percent Effect is -7.78% in assay [1] and 10.4% in assay [2].

In the case of `NC(=O)Cn1cc(NC(=O)N2CCCC2)cn1`, the Percent Effect in assay [1] was -2.12%; in assay [2] it was -31.6%.

In the case of `CCNC(=O)c1ccc(CNCc2c(C)nn(C)c2N(C)C)cc1`, the results for the Percent Effect in assay [1] and in assay [2] were -0.75% and -25.7%, respectively.

With `Cc1ccc(CN2CCC3(CC2)CC(c2cccnc2)CO3)s1` (configuration not stated), the Percent Effect in assay [1] was -2.49%; in assay [2] it was -7.07%.

`NC(=O)C1CCN(Cn2nc(-c3ccccc3)oc2=O)CC1`: the Percent Effect in assay [1] is 9.54%; in assay [2] it was -53.5%.

Take `Cc1cc(C)nc(N2CCN(C(=O)c3cc(Cl)c[nH]3)CC2)n1`: the Percent Effect in assay [1] was 1.48%; in assay [2], -6.42%.

`Cc1cnn(CC2CCCCN2CC(=O)NCc2ccccn2)c1` (configuration not stated): the Percent Effect was -0.659% in assay [1] and 0.25% in assay [2].

Regarding `Cc1ccccc1-c1cncc(C2CCN(C(=O)CN(C)C)CC2)n1`, the Percent Effect in assay [1] was 6.8%; in assay [2], -18.5%.

Regarding `Cc1csc(N2CCCN(C(=O)C(C)n3ccnc3)CC2)n1` (configuration not stated), the results for the Percent Effect in assay [1] and in assay [2] were 1.2% and -6.32%, respectively.

On to `O=C(NCCCn1ccnc1)N1CCCC1c1cccs1` (configuration not stated), for which the Percent Effect in assay [1] is -2.61%; in assay [2] it was -5.52%.

For `CC(C)CC(=O)N1C[C@@H]2CCN(c3ncccn3)C[C@@H]2C1`, the figures for the Percent Effect in assay [1] and in assay [2] were 4.21% and -21.6%, respectively.

`O=C(c1ccc(Br)o1)N1CCN(Cc2ccc(OC(F)(F)F)cc2)CC1`: the figures for the Percent Effect in assay [1] and in assay [2] were -5.95% and 16.1%, respectively.

Consider `c1cnc(N2C[C@H]3CCN(c4cccnc4)C[C@H]3C2)nc1`, for which the Percent Effect in assay [1] is -2.01%; in assay [2], -9.94%.

With `Cc1cn(CC(=O)NC2CCN(C(=O)C3CC3)CC2)c2ccccc12`, the Percent Effect in assay [1] was 2.13%; in assay [2], 6.97%.

Take `CC1CCN(CCCNS(=O)(=O)c2cccc(F)c2)CC1`: the values for the Percent Effect in assay [1] and in assay [2] were 11.5% and -61.6%, respectively.

As for `Cc1ccc2c(c1)CCC21CCN(C(=O)CO)CC1`, the Percent Effect in assay [1] is 5.32%; in assay [2] it was -38.4%.

As to `Cc1nccn1C1CCCN(C(=O)c2cc3ccccc3[nH]2)C1` (configuration not stated), the Percent Effect turned out to be 0.714% in assay [1] and 0.146% in assay [2].

`CN(Cc1ccsc1)C(=O)Nc1ccc(S(C)(=O)=O)nc1`: the figures for the Percent Effect in assay [1] and in assay [2] were -0.6% and -35.6%, respectively.

On to `c1ccc(COC2CCN(c3cncc(-n4cccn4)n3)CC2)cc1`, for which the values for the Percent Effect in assay [1] and in assay [2] were -3.76% and -38.3%, respectively.

`O=c1cc(Cn2cncn2)nc2n1CCCN(CC1CC1)C2`: the Percent Effect in assay [1] was -4.96%; in assay [2] it was -0.568%.

With `COc1ccc(CS(=O)(=O)CC(=O)NCC2CC2)cc1F`, the Percent Effect in assay [1] was 3.98%; in assay [2], -12.5%.

Regarding `CC(NC1(CNC(=O)CC(C)(C)C)CCOCC1)c1ccccc1` (configuration not stated), the Percent Effect in assay [1] turned out to be 9.41%; in assay [2], 20.8%.

As for `Cc1c[nH]c(CN(C)c2nc(C3CCCC3)nc3c2cnn3C)n1`, the Percent Effect in assay [1] is 0.0557%; in assay [2], -4.38%.

With `CNCC(=O)N1CC(c2cc(Nc3ncccn3)nc(C)n2)C1`, the results for the Percent Effect in assay [1] and in assay [2] were -3.19% and -3.14%, respectively.

For `Cc1nc(C)n(C2CCCN(C(=O)c3ccccc3C)C2)n1` (configuration not stated), the Percent Effect in assay [1] amounted to 0.173%; in assay [2], 18.2%.

On to `CN(CC(=O)NCc1ccccn1)CC1CCCN1c1cccnn1` (configuration not stated), for which the Percent Effect in assay [1] was -4.1%; in assay [2] it was -17.5%.

Consider `CCc1nnc2n1CCN(C(=O)CN(C)Cc1ccccc1)C2`, for which the values for the Percent Effect in assay [1] and in assay [2] were -3.23% and 15.9%, respectively.

Regarding `Cc1nc(CC(=O)N2CCCN(c3ccc(C#N)cc3)CC2)cs1`, the figures for the Percent Effect in assay [1] and in assay [2] were -8.71% and -26.6%, respectively.

Regarding `Cc1nc(CNCc2c(C)nn(C)c2N2CCOCC2)cs1`, the Percent Effect in assay [1] was -5.61%; in assay [2], 23.3%.

On to `CS(=O)(=O)N1CCCN(C(=O)c2ccc(Cn3ccccc3=O)o2)CC1`, for which the Percent Effect was found to be 1.66% in assay [1] and 25% in assay [2].
